Source: PubChem BioAssay AID488890 (Southern Research Specialized Biocontainment Screening …, 2010)
Screen size: about 320,000 compounds; about 1,300 (0.41%) were called active. Not shown: some 3% with an inconclusive outcome. No rule for the calls is given here. These entries were drawn from the full list. Measured potencies and affinities stand elsewhere.

Assay: growth inhibition of non-replicating M. tuberculosis (AID 488890);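 also: plate controls were DMSO cells for no effect and high antibiotic wells for full effect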
Conditions: Mycobacterium tuberculosis non-replicating, at 25 µM, stronger effect = higher value

SMILES | inhibition [%]
FC(F)(F)c1cccc(CON=C2CCN(c3ncc(C(F)(F)F)cc3Cl)CC2)c1 | -8.15
O=C(Nc1cc(Cl)ccc1Cl)c1ccco1 | -1.55
O=C(Nc1cc(Cl)ccc1Cl)c1ccc(OC(=O)c2ccco2)cc1 | 49.5
CN(Cc1ccc2c(c1)OCCO2)C(=O)CSc1ncnc2sccc12 | 25.8
CCCc1cc(=O)[nH]c(SCC(=O)c2cc(C)n(CC(F)(F)F)c2C)n1 | 6.27
COc1cccc(-n2ccnc2SCC(=O)Nc2ccccc2)c1 | 2.78
O=C(N/N=C\c1ccc(O)c([N+](=O)[O-])c1)C1COc2ccccc2O1 (stereo unspecified) | 57
CC(C)(C)c1ccc2c(c1)OC(C(=O)N/N=C\c1ccncc1)CO2 (stereo unspecified) | 10.4
Cn1cccc1/C=N\NC(=O)C1COc2ccc(C(C)(C)C)cc2O1 (stereo unspecified) | 78.1
O=C(N/N=C/c1cccc([N+](=O)[O-])c1)C1COc2ccccc2O1 (stereo unspecified) | 29.6
CC(C)(C)c1ccc2c(c1)OC(C(=O)N/N=C/c1ccc([N+](=O)[O-])o1)CO2 (stereo unspecified) | 77.1
C/C(=N\NC(=O)C1COc2ccccc2O1)c1ccc(Cl)s1 (stereo unspecified) | 76
O=C(N/N=C\c1ccc(-c2ccc([N+](=O)[O-])cc2)o1)C1COc2ccccc2O1 (stereo unspecified) | 42.2
O=C(N/N=C/c1c[nH]c2ccccc12)C1COc2ccccc2O1 (stereo unspecified) | 26.6
CC(C)CNS(=O)(=O)c1ccccc1C(=O)N1CCCCC1 | 8.8
C/C(=C\c1ccccc1)C(=O)N1CCN(c2cccc(C(F)(F)F)c2)CC1 | 22.2
COc1ccc(N2CC(C)Cn3c2nc2c3c(=O)n(Cc3ccc(C)cc3)c(=O)n2C)c(OC)c1 (stereo unspecified) | 17.9
CCc1ccc(C(=O)NNC(=O)c2ccc3c(=O)n4c(nc3c2)CCC4)cc1 | -9.87
Cc1cc(OC(C)C(=O)Nc2ccccc2C(=O)N2CCCC2)ccc1Cl (stereo unspecified) | 4.49
O=C(/C=C/c1ccccc1)NCCc1ccccc1 | 1.5
COc1ccc(N2CC(C(=O)OCC(=O)Nc3cccc(C)c3C)CC2=O)cc1 (stereo unspecified) | -1.13
Cn1c(N)c(C(=O)CNC2CCCCC2)c(=O)n(C)c1=O | -15.1
CCOC(=O)CNC(=O)CSc1nnc(C)c(=O)[nH]1 | -4.04
Cc1cc(C)c(S(=O)(=O)c2ccccc2C)c(OCCN(C)C)n1 | 6.46

SMILES | inhibition [%]
O=C(N/N=C/c1ccco1)C1COc2ccccc2O1 (stereo unspecified) | 4.17
CN(C)c1ccc(/C=N/NC(=O)C2COc3ccccc3O2)o1 (stereo unspecified) | 1.59
CCCN1CCN(c2ccc([N+](=O)[O-])cc2C#N)CC1 | 2.83
CC1CC(=O)C(C2c3ccccc3CCN2C(=O)CCl)C(=O)C1 (stereo unspecified) | 14.6
CN1CCCC(OC(=O)c2ccccc2Br)C1 (stereo unspecified) | -1.81
O=C1CC(N2CCN(c3ccccc3O)CC2)C(=O)N1Cc1ccccc1 (stereo unspecified) | 72
CCN1C(=O)CC(N2CCC(C(=O)N3CCCCCC3)CC2)C1=O (stereo unspecified) | 77
O=C(CC1C(=O)NCCN1Cc1cccc(Oc2ccccc2)c1)NCCc1ccncc1 (stereo unspecified) | 12.8
Cc1cccc(NC(=O)c2c(O)c3ccccc3n(C)c2=O)c1 | 13.4
COc1ccc(C(=O)OCC(=O)NC(=O)NC(C)C)cc1OC | -0.28
CC(NC(=O)C1CCCO1)c1ccccc1 (stereo unspecified) | 17.7
Cc1ccc(C(C)NC(=O)C2CCCO2)cc1C (stereo unspecified) | 16.5
COc1cc2ccccc2cc1C(=O)N1CCCCC1 | 12
COC(=O)C1=C(C)N(Cc2ccccc2)C(=NCc2cc(OC)c(OC)c(OC)c2)N[C@H]1c1cccc(F)c1 | 65.1
COC(=O)C1=C(C)N(Cc2ccccc2)C(=NCc2ccc(OC)cc2)N[C@H]1c1cccc(F)c1 | 79.1
C=CCn1c(O)c(/C=N/NC(=O)c2ccncc2)c(=O)[nH]c1=O | 58
COc1ccccc1C(=O)CC(=O)c1ccccc1 | 52.4
O=[N+]([O-])c1cnc2ccccc2c1 | -10.7
Nc1c(-c2cccc([N+](=O)[O-])c2)nc2ccccn12 | 6.84
Cc1nc2ccccc2c(=O)n1-c1cc([N+](=O)[O-])cc([N+](=O)[O-])c1 | 19.9
O=c1c2ccccc2nc2ccccn12 | -2.46
CCCOc1ccc(-c2nc(C#N)c(N3CCN(C)CC3)o2)cc1 | 30.2
CCOc1ccc(CCNC(=O)COC(=O)CCC(=O)c2cccs2)cc1OCC | 11.4
Cc1ccc(/C(=N\S(=O)(=O)c2ccc(Br)cc2)Nc2ccccc2C)cc1 | -11

SMILES | inhibition [%]
COc1ccc(NC(=O)CSCC(=O)NC2(C)CCS(=O)(=O)C2)cc1 (stereo unspecified) | -8.31
CCn1ccnc1[C@@H]1C[C@H]2CN(Cc3ccccc3OC)C(=O)[C@]23CCCN13 | 29.3
CCN(Cc1ccncc1)C(=S)Nc1ccccc1 | -19.8
CCOC(=O)C(C)Oc1ccsc1C(=O)OC (stereo unspecified) | 53.8
COc1cc(C=O)c(Cl)cc1OCC(N)=O | -0.64
O=C(Nc1ccccc1N1CCCC1)c1cccnc1Cl | 7.22
Cc1ccc(NC(=S)N2CCN(S(=O)(=O)c3ccccc3)CC2)cc1 | -12.6
Cc1ccc(OCC(=O)N2CCc3ccccc32)cc1 | 43
O=C(COc1ccc(F)cc1)N1CCCc2ccccc21 | 74.6
CC(=O)NC(Cc1c[nH]c2ccccc12)C(=O)OCC(=O)Nc1cc(C)on1 (stereo unspecified) | -1.64
Cn1nnnc1Sc1ccc(C(=O)O)cc1[N+](=O)[O-] | -12.4
O=C(O)c1ccc(Sc2nnnn2-c2ccccc2)c([N+](=O)[O-])c1 | 29.1
O=C(c1cc2n(n1)C(C(F)(F)F)CC(c1ccco1)N2)N1CCN(c2ccccn2)CC1 (stereo unspecified) | 8.02
CCN(Cc1ccccc1)c1ccc(/C=N/N2CCOCC2)cc1 | 12.8
NC(N)=N/N=C/c1ccccc1 | 13.1
O=C1c2ccccc2NC(c2ccco2)N1NS(=O)(=O)c1ccccc1 (stereo unspecified) | 1.96
O=[N+]([O-])c1ccc(Oc2ccc(-c3nnco3)cc2)c(Cl)c1 | -9.83
O=C(CCc1nc(-c2ccccc2Cl)no1)NCc1ccco1 | 43.2
O=[N+]([O-])c1ccc(NCCO)c2ncccc12 | 9.39
CCNCCNc1ccc([N+](=O)[O-])c2cccnc12 | 79.3
O=C(CCSc1nnc(-c2ccco2)o1)N1CCOCC1 | 75.9
O=C(CCSc1ccccc1)N1CCOCC1 | 14.3
O=C(CCSc1nnc(-c2ccc(O)cc2)o1)N1CCOCC1 | 70.5
O=C(CCSc1ccccc1)N1CCN(c2ccccc2)CC1 | 10.9

SMILES | inhibition [%]
Cc1cc(OCC(=O)N[C@@H](Cc2c[nH]c3ccccc23)C(=O)O)c2c(C)c(C)c(=O)oc2c1 | 5.84
O=C(CN1C(=O)C(=O)c2ccccc21)c1ccccc1 | 27
COc1ccc(-n2c(-c3ccccc3)cc3c2CCCC3=O)cc1 | 17.2
CCCCCCNc1nc(OC)nc(N2CC3CC(C2)c2cccc(=O)n2C3)n1 (stereo unspecified) | 3.85
COc1ccc(O)cc1 | -8.51
COc1ccc(-c2ccc(OC)cc2)cc1 | 10.9
CCc1ccc(OCc2ccc(C(=O)OC)o2)cc1 | 72.2
COC(=O)c1ccc(COc2ccc(/C=N/O)cc2)o1 | 29.5
COc1ccc(-n2cnc3cc(C(=O)N4CCOCC4)ccc32)cc1 | -8.02
O=C(NC(Cc1ccccc1)C(=O)O)NC12CC3CC(CC(C3)C1)C2 (stereo unspecified) | -6.43
CCN(CC)CCn1c(=S)[nH]c2cc(C(=O)NCc3ccccc3Cl)ccc2c1=O | 35
Cc1ccc(C2C(C#N)=C(N)Oc3n[nH]c(-c4cccnc4)c32)o1 (stereo unspecified) | -0.74
N#CC1=C(N)Oc2n[nH]c(-c3ccccc3)c2C1c1cccnc1 (stereo unspecified) | 9.98
O=C(OCC(=O)c1cccc2ccccc12)c1ccc(CO)cc1 | 60
CCCN(CCC)c1nc2ccccc2n2c(C)nnc12 | 17.5
O=C(N/N=C\c1c(O)ccc2ccccc12)c1ccc(O)cc1 | 27.8
O=C(N/N=C\c1c(O)ccc2ccccc12)c1ccc(Cn2cccn2)o1 | -4.74
CSc1cccc(CN2CCC(Oc3ccc(C(=O)N4CCCCC4)cc3)CC2)c1 | 64.2
CCOC(=O)c1c(NC(=O)CSc2nc3cc(Cl)ccc3s2)sc(C(C)=O)c1C | 2.44
Cc1ccc(/C=N/NC(=O)c2nnn(-c3nonc3N)c2CN(C)C)o1 | -3.62
NC(=O)COc1c(-c2ccc(Br)o2)oc2ccccc2c1=O | -1.98
O=C(Oc1c(-c2ccccc2)oc2ccccc2c1=O)c1ccccc1 | 26.1
N#Cc1c(OCC(=O)c2ccccc2)nc2c(c1-c1ccco1)CCc1ccccc1-2 | -14.7
NC(=O)Cc1nc(-c2ccc(F)cc2)cs1 | 8.71

SMILES | inhibition [%]
Cc1ccc(C(=O)CNc2cccc([N+](=O)[O-])c2)cc1 | 11.3
O=C(NC(=S)Nc1cccc(F)c1)c1cccc([N+](=O)[O-])c1 | 74
O=C(CNc1cccc2ccccc12)c1ccc([N+](=O)[O-])cc1 | 73.1
Cc1ccc(NCC(=O)c2ccc([N+](=O)[O-])cc2)cc1 | 68
CCOC(=O)C1=C(C)N(CCCC(=O)O)C(=O)NC1c1ccccc1Cl (stereo unspecified) | 0.44
CCOC(=O)C(C)/C(C)=N\Nc1ccc([N+](=O)[O-])cc1[N+](=O)[O-] (stereo unspecified) | -5.18
CCCC1CC(c2csc(N)n2)CCO1 (stereo unspecified) | -0.79
COc1ccc(OC)c(/C=C/C(=O)Oc2ccc(C(C)=O)cc2)c1 | 64.2
O=C(Cn1c(SCC(=O)N2CCCc3ccccc32)nc2ccccc21)N1CCCC1 | -11.8
O=C(NNC(=O)C1CCC1)c1ccc(Br)cc1 | 3.14
O=C(NNC(=O)c1ccc(Br)cc1)c1ccncc1 | 41.7
C/C(NC1CCCCC1)=C(/C#N)C(=O)NCCN1CCOCC1 | 1.64
O=[N+]([O-])c1cnc(Nc2ccccc2)nc1Nc1ccccc1 | 0.51
Cc1cc(O)c(NC(=O)c2cc([N+](=O)[O-])ccc2Cl)cc1C | 32.1
CC(=O)OCC(=O)Nc1ccc([N+](=O)[O-])cc1Cl | -21.2
CN(C)C(=O)Oc1ccc2ccccc2c1Cl | 5.7
O=C(CSc1ccccc1F)NCCN1C(=O)CSC1=O | -0.52
O=C(O)CN1C(c2ccccc2)=Nc2ccc(Br)cc2C1c1ccccc1 (stereo unspecified) | -0.36
CCOC(=O)c1cc2c(ccc3ccccc32)oc1=O | 74.5
O=C(O)c1cc2c(ccc3ccccc32)oc1=O | -4.26
